Screening results: PubChem, National Center for Advancing Translational Sciences (NCATS)
Only some compounds are listed: those with a hit (about 9.2% of all), similar ones and a draw of the others.
SMN2 splice up: qHTS Assay for Enhancers of SMN2 Splice Variant Expression. Potency, µM (titrated, usually from 46.1 µM), inactives show at the top dose activity change, positive = activation, most hits filed as activators. HEK293 SMN2-luciferase splicing reporter, luminescence, 30-36 h. 210,000 tested, 2.8% active. AID 1458, 2008; also: % of control where 0% means no effect; nearly all actives have a fitted effect of over 55% in size
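HEK293 cells carry an SMN2 […]–luciferase reporter in which exon 7 inclusion puts luciferase in frame. Cells were plated 10-12 h before compound addition, then incubated 30-36 h at 37C. ONE-Glo luminescence was read; sodium butyrate at 4.5 mM final served as control.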
NPC1 promoter act: qHTS Assay for NPC1 Promoter Activators. Huh7 NPC1 promoter luciferase reporter, 24 h. 320,000 tested, 2.4% active. Potency, µM (top dose mostly 9.22 µM), for the others: at the top dose activation, usual class: activators. AID 485313, 2010; also: % of control where 0% means no effect; nearly all actives have a fitted effect of over 60% in size
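Stable NPC1-promoter luciferase Huh7 line; cpd (DMSO) 24 h, 37 °C, 5% CO2; Amplite luciferase reagent 10 min RT; luminescence readout. qHTS format.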
FLuc counter: qHTS profiling assay for firefly luciferase inhibitor/activator using purifed enzyme and Km concentrations of substrates (counterscreen for miR-21 project); purified FLuc, Km substrates, luminescence inhibition; 360,000 tested, 6.9% active; AID 588342, 2011; Potency, µM (doses to about 57.5 µM), inactives show at the highest dose activity change, negative = inhibition, hits mostly inhibitors; Luciferin 4-monooxygenase (Photinus pyralis), P08659;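 also: plate controls were vehicle for no effect and reference inhibitor for full effect; nearly all actives have a fitted effect of over 55% in size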
Target sequence (P08659 whole entry, looked up): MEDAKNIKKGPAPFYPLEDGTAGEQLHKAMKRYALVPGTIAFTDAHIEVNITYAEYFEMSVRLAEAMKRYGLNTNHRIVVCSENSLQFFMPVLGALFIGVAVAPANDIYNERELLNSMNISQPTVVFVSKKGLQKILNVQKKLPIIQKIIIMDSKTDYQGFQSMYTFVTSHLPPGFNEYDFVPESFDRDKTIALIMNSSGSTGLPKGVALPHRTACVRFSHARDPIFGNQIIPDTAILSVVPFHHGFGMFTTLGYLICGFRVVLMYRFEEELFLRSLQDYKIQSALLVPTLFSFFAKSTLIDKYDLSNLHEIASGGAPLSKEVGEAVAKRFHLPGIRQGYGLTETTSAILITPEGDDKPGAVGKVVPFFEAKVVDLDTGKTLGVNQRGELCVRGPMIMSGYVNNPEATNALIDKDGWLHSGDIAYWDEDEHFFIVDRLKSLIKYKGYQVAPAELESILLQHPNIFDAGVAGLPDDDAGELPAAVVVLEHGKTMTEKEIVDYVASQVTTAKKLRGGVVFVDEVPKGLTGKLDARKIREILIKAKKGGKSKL
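Purified P. pyralis luciferase (10nM final) with 10uM D-luciferin and 10uM ATP (Km levels) in 50mM Tris acetate pH 7.5, 10mM Mg acetate, 0.01% Tween-20, 0.05% BSA; qHTS 6-point titration, ~60 µM downward; luminescence read.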
ELG1 DNA repair: qHTS screen for small molecules that inhibit ELG1-dependent DNA repair in human embryonic kidney (HEK293T) cells expressing luciferase-tagged ELG1 | 330,000 tested, 2.3% active | HEK293T ELG1-luciferase reporter, luminescence, 16 h; DNA damage induced by 5-fluorouridine | Potency, µM (top dose mostly 46.1 µM), without a hit: at the top dose activity change, negative = inhibition, usual class: inhibitors; also: % is scaled to controls: 0 for no effect and ±100 for the full control effect; nearly all actives have a fitted effect of over 55% in size
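Luminescence from the luciferase reporter, measured 30 min after ONE-Glo reagent at room temperature, was the read-out. Beforehand, 2,000 cells per well were exposed for 16 hr at 37 °C to 5-fluorouridine together with compound or vehicle.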
ELG1 genotoxic: qHTS screen for small molecules that induce genotoxicity in human embryonic kidney (HEK293T) cells expressing luciferase-tagged ELG1 | HEK293T ELG1-luciferase reporter, luminescence, 16 h | 330,000 tested, 1.3% active | AID 504466, 2011 | Potency, µM (highest dose often 46 µM), inactives show at the highest dose activity change, positive = activation, actives largely listed as activators; also: % of control where 0% means no effect; nearly all actives have a fitted effect of over 60% in size
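HEK293T cells expressing luciferase-tagged ELG1 were exposed to compound or DMSO vehicle for 16 hr at 37 °C and 5% CO2. Luciferase activity was then measured with ONE-Glo after 30 min at room temperature.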
Rab9 promoter act: qHTS Assay for Rab9 Promoter Activators. Huh7 Rab9 promoter-luciferase reporter, luminescence, 24 h. Potency, µM (titrated, usually from 9.22 µM), inactives show at the top dose activation, negative = inhibition, hits mostly activators. AID 485297, 2010. 320,000 tested, 2.8% active; also: % of control where 0% means no effect; nearly all actives have a fitted effect of over 60% in size
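Cells were plated at 1500 per well in reduced-serum medium with 10% FBS and left 2 h. Compound in DMSO was then added for 24 h at 37 °C. Reporter signal was read by luminescence after 10 min with luciferase detection reagent.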
Starred values were filed as active, the others as inactive; ? = inconclusive; / = no result given; [ ] = another dose, or the depositor's remark. Calls follow the shape of the dose curve; as a rule, active = well fitted curve in the direction sought with a large enough effect; inconclusive = small, poorly fitted or top-dose-only effect, or another doubt; inactive = no such curve, though single readings can be large; an effect the other way counts as inactive or inconclusive. Potency is read from the fitted curve at half-maximal effect.

SMILES	SMN2 splice up	NPC1 promoter act	FLuc counter	ELG1 DNA repair	ELG1 genotoxic	Rab9 promoter act
CCCc1cc(=O)n(-c2nc3ccccc3s2)[nH]1	/	-1%	?	21µM*	-9%	-5%
Fc1ccccc1NC(=S)N/N=C/c1ccccc1Br	11µM*	?	13µM*	?	4.5µM*	3.2µM*
c1ccc(-c2nc(-c3cccnc3)n[nH]2)cc1	?	16%	?	?	9%	28%
CC(C)CCNC(=O)c1ccc(NC(=O)N2CCCCc3ccccc32)cc1	-9%	/	1%	/	/	/
Cc1cc(Nc2ccc(C)c(Cl)c2)nc(N2CCOCC2)n1	/	22%	-12%	21µM*	1%	10%
CCOc1ccc(CCNC(=O)Cn2ncn3nc(-c4ccc(OC)cc4)cc3c2=O)cc1	/	14%	-5%	?	?	19%
CCc1ccc(NC(=O)C2CCCN(S(=O)(=O)c3ccc(F)cc3)C2)cc1 (centres undefined)	-8%	/	-7%	/	/	/
Cc1ccc(S(=O)(=O)Nc2ccnc3ccccc23)cc1	-35%	-3%	0%	-12%	-1%	-5%
CN(C)NC(=S)NC1(C)CCS(=O)(=O)C1 (centres undefined)	/	-4%	-1%	6%	1%	-1%
CC(=O)Nc1ccc(NC(=O)Nc2ccccc2C)cc1	/	11%	?	?	3%	4%
CN1CCN(c2ccc(C(=O)c3ccc(F)cc3)cc2)CC1	?	?	11µM*	?	13µM*	3.2µM*
COc1ccc(/C=C2\SC(=N)N(c3nccs3)C2=O)cc1OC	-23%	-3%	2.1µM*	?	?	0%
CCC1CCCCN1CC(=O)Nc1ccc2c(c1)OCCO2 (centres undefined)	/	22%	24µM*	?	7%	28%
COc1cc(/C=N/NC(=O)CC2(C)OCCO2)cc(Br)c1O	-1%	-4%	-2%	9%	1%	-2%
COc1ccc(CN(CC2CCCO2)C(=O)CN2C(=O)C(C)Oc3ccc(C)cc32)cc1OC (centres undefined)	7%	-1%	-2%	8.2µM*	-9%	-3%
Cc1ccc(S(=O)(=O)Nc2nc3ccccc3nc2Nc2cccc(S(=O)(=O)N3CCCC3)c2)cc1	-63%	-8%	?	21µM*	-20%	-12%
Cc1cc(N=Nc2c(O)c3ccccc3[nH]c2=O)ccc1N=Nc1ccc(C(=O)N(C)C)cc1	/	?	?	?	17%	?
CCC/C=C(\CCC)C(NC(=O)c1ccccc1)c1ccccc1 (centres undefined)	-10%	/	/	/	/	/
O=C(COc1ccc2c(c1)OCO2)Nc1nncs1	/	14%	9.5µM*	?	?	26%
Nc1ccc(-c2ccc3ccccc3n2)cc1	3.2µM*	1.5µM*	/	/	/	1.3µM*
COC(=O)N/N=C/c1cccc(OCCSc2ccc(Cl)cc2)c1	11µM*	?	-27%	0%	1%	27%
COc1ccc(C)cc1C1=Nc2ccccc2C1(C)C	-39%	-3%	-5%	-1%	2%	2%
C=CCn1c(=S)[nH]c2nc3c(cc2c1=O)CCCC3	-14%	19%	-16%	23%	16µM*	16%
CCN(CC)C(=O)c1cc(-c2ccc(Cl)cc2)on1	10µM*	/	13µM*	/	/	/
CCN(CC(=O)NCc1cccs1)C(=O)c1cccc(S(=O)(=O)Nc2ccccc2Cl)c1	/	4%	-10%	-1%	-12%	12%
SMILES	SMN2 splice up	NPC1 promoter act	FLuc counter	ELG1 DNA repair	ELG1 genotoxic	Rab9 promoter act
Cc1ccc(CSC2=NC(C)(C)Nc3ccccc32)c(C)c1	/	/	-11%	/	/	/
CCOC(=O)C1(Cc2ccccc2)CCN(Cc2cn[nH]c2-c2ccccc2)CC1	/	-5%	4%	-18%	-6%	-14%
Cc1ccc(Cn2c(O)c(N=NC(=S)Nc3ccccc3F)c3ccccc32)cc1	/	-2%	-1%	5.2µM*	-7%	-2%
COc1ccc(-c2nnn(CC(=O)OC3CCCCC3)n2)cc1OC	/	0%	-10%	9%	2%	-3%
CNC(=S)N1N=C(c2ccc(Br)cc2)CC1c1ccc(Br)cc1 (centres undefined)	-5%	-3%	-1%	5.8µM*	-2%	-3%
COC(=O)COc1ccc2cc(-c3ccccc3)c(=O)oc2c1	/	0%	12µM*	9%	-1%[9.26 µM]	-6%
N/C(=N\OC(=O)c1ccc(Cl)cc1)c1nonc1N	17%	-1%	1.7µM*	26%	17%	-10%
COc1cc(O)c2c(=O)c(-c3ccc(O[C@@H]4O[C@H](CO)[C@@H](O)[C@H](O)[C@H]4O)cc3)coc2c1	/	1.6µM*	17µM*	?	?	4µM*
Clc1ccc(Oc2cnc3ccccc3n2)cc1	0%	20%	?	?	-6%	8%
Cc1ccc(C(=O)COC(=O)c2cnccn2)cc1	4%	6%	6.7µM*	8%	1%	2%
CCc1cccc(CC)c1NC(=O)CN1C2CCCC1CC(NC(=O)Nc1cccc(OC)c1)C2 (centres undefined)	/	-6%	-2%	?	-8%	-8%
CCC1Oc2ccc(C)cc2N(CC(=O)N(Cc2ccc3c(c2)OCO3)CC2CCCO2)C1=O (centres undefined)	-13%	-3%	2%[2.3 µM]	?	-10%	-2%
Cc1ccc(-c2nn3c(=O)cc(CN4CCN(C(=O)/C=C/c5ccccc5)CC4)nc3s2)cc1	/	/	3%	/	/	/
CCOc1cccc(-c2cc(C(=O)N3N=C(C)CC3(O)C(F)F)c3ccccc3n2)c1 (centres undefined)	3%	-10%	24µM*	?	-2%	-5%
Cc1ccc(C(=O)N2CCCCC2CCN2CCCCC2)cc1 (centres undefined)	3%	/	-1%	/	/	/
Cc1ccnc(NC(=O)c2ccc(S(=O)(=O)N3CCCCC3)cc2)c1	/	3%	-9%	-8%	-1%	1%
COc1ccc(-c2c3c(=O)n(C)c(=O)n(C)c3c3n2-c2ccccc2NC3c2ccco2)cc1 (centres undefined)	/	/	3%	/	/	/
CC(C)Cn1nnnc1S(=O)(=O)Cc1ccccc1	-4%	/	/	/	/	/
COc1ccc(CCNC(=O)c2cc(C(=O)c3cc(Cl)ccc3O)cn(CCc3ccc(OC)cc3)c2=O)cc1	-36%	-6%	9%	?	-11%	-7%
